Results taken from the supplement of paper PMC10849652.
Of roughly 8,800 targets only a part is listed; those with a hit were picked by preference. About 0.5% of all pairs of compound and target were hits.

What was measured:
Experiment in all cases: log2 fold change, soluble protein after heating vs DMSO (PISA); higher = thermal stabilisation; K562 lysate, 10 uM; active = over 0.2 and 3.5 SD of the protein, either way, in both replicates (recomputed)
erlotinib = compound: C#Cc1cccc(Nc2ncnc3cc(OCCOC)c(OCCOC)cc23)c1 [erlotinib]
Procedure, shortened: (§1)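 Following dounce homogenisation of K562 pellets in PBS pH 7.4 with 1 mM MgCl2, crude extract at 1 mg/mL protein was incubated for 30 min with 10 μM compound. Aliquots were then heated for 3 min over 48°C-58°C and pooled, NP-40 was added to 0.5% at 4°C, and soluble protein was recovered as the supernatant at 21,000xg for 90 min. Channel-sum-equalised TMTpro 16plex LC-MS/MS quantified this protein. Each value, from duplicates, is a log-two fold change in thermal stability relative to solvent controls.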

[1] = compound: C1=CC(=CC=C1C2=NC3=C(N2)C=C(C=C3)C(=O)N)OC4=CC=C(C=C4)Cl
Procedure, shortened: as §1

[2] = compound: C1=CC2=NC=CN=C2C=C1/C=C/3\C(=O)NC(=O)S3
Procedure, shortened: as §1

[3] = compound: C1=CC=C(C=C1)C2=NC(=C(N2)C3=CC=NC=C3)C4=CC(=C(C=C4)Cl)O
Procedure, shortened: as §1

[4] = compound: C1CCN(C1)C(=O)NC2=CC=CC(=C2)NC3=NC=C(C(=N3)NCCC4=CN=CN4)Br
Procedure, shortened: as §1

[5] = compound: C1CN(CCC1(CC2=CC=C(C=C2)Cl)N)C3=NC=NC4=C3C=CN4
Procedure, shortened: as §1

IRAK-1-4 Inhibitor I = compound: C1COCCN1CCN2C3=CC=CC=C3N=C2NC(=O)C4=CC(=CC=C4)[N+](=O)[O-] [IRAK-1-4 Inhibitor I]
Procedure, shortened: as §1

ibrutinib = compound: C=CC(=O)N1CCC[C@@H](n2nc(-c3ccc(Oc4ccccc4)cc3)c3c(N)ncnc32)C1 [ibrutinib]
Procedure, shortened: as §1

[6] = compound: CC(=O)c1cnc2ccc(-c3cc(Cl)c(O)c(Cl)c3)nc2c1N[C@H]1CC[C@H](CN(C)C)CC1
Procedure, shortened: as §1

ralimetinib = compound: CC(C)(C)Cn1c(N)nc2ccc(-c3[nH]c(C(C)(C)C)nc3-c3ccc(F)cc3)nc21 [ralimetinib]
Procedure, shortened: as §1

[7] = compound: CC(C)(O)CC(=O)NCCn1ccc2ncnc(Nc3ccc(Oc4cccc(C(F)(F)F)c4)c(Cl)c3)c21
Procedure, shortened: as §1

[8] = compound: CC(C)C1=C2N=C(C=C(N2N=C1)NCC3=CC=CC=C3)NCCCCCCN
Procedure, shortened: as §1

[9] = compound: CC1=C(C(CC(=O)N1)C2=CC=C(C=C2)C(F)(F)F)C(=O)NC3=C(C=C4C(=C3)C=NN4)F
Procedure, shortened: as §1

[10] = compound: CC1=C(C2=C(C=C1)C(=O)C3=CC=CC=C3N2CCCN)C
Procedure, shortened: as §1

[11] = compound: CC1=C(C=C(C=C1)NC(=O)C2=CC(=CC=C2)C(C)(C)C#N)NC3=CC4=C(C=C3)N=CN(C4=O)C
Procedure, shortened: as §1

[12] = compound: CC1=C(C=C(C=C1)NC(=O)C2=CC(=CC=C2)N(C)C)NC(=O)C3=CC=C(C=C3)O
Procedure, shortened: as §1

[13] = compound: CC1=CC=C(C=C1)SC2=C3C=C(SC3=CN=C2)C(=O)N
Procedure, shortened: as §1

[14] = compound: C/C(=N\NC(=O)C1=CC(=CC=C1)S(=O)(=O)N2CCOCC2)/C3=C(C=CC(=C3)Cl)O
Procedure, shortened: as §1

[15] = compound: C1=CC2=C(C=CC(=C2)/C=C\3/C(=O)NC(=NCC4=CC=CS4)S3)N=C1
Procedure, shortened: as §1

[16] = compound: C1=CC=C2C(=C1)C3=NNC4=CC=CC(=C43)C2=O
Procedure, shortened: as §1

Measured: log2 fold change

WIPI1 (UniProt Q5MNZ9)
Sequence of UniProt Q5MNZ9 (Q5MNZ9 whole entry, looked up): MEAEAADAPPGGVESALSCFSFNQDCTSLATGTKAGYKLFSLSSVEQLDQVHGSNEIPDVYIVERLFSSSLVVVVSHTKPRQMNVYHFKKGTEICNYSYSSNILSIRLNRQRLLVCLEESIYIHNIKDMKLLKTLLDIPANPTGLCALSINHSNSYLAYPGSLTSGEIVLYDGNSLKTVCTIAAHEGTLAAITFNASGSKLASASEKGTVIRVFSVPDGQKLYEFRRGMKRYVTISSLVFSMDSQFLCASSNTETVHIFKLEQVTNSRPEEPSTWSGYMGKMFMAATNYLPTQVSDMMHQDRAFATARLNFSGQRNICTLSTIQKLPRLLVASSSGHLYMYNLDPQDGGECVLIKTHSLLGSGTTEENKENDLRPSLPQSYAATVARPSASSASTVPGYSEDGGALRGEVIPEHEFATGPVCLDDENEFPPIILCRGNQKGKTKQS
inactive: erlotinib -0.025 | [1] -0.006 | [2] -0.016 | [3] -0.027 | [4] 0.035 | [5] -0.013 | IRAK-1-4 Inhibitor I -0.007 | ibrutinib 0.098 | [6] -0.062 | ralimetinib 0.002 | [7] 0.019 | [8] -0.008 | [9] 0.1 | [10] -0.023 | [11] -0.005 | [12] -0.009 | [13] -0.033

VHL (UniProt P40337)
Sequence of UniProt P40337 (P40337 whole entry, looked up): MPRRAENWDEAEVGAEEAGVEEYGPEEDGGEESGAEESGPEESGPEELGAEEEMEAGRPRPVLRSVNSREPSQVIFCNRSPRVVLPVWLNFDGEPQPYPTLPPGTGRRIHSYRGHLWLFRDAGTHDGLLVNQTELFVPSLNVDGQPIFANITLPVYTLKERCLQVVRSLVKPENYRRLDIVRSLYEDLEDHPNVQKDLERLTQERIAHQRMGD
inactive: erlotinib 0.088 | [14] 0.034 | [1] -0.016 | [15] 0.059 | [2] 0.032 | [3] -0.09 | [16] -0.003 | [4] -0.007 | [5] -0.107 | IRAK-1-4 Inhibitor I 0.02 | ibrutinib 0.033 | ralimetinib 0.09 | [7] -0.027 | [8] 0.06 | [9] -0.045 | [10] -0.109 | [11] -0.013 | [12] 0.024

USP22 (UniProt Q9UPT9)
Sequence of UniProt Q9UPT9 (Q9UPT9 whole entry, looked up): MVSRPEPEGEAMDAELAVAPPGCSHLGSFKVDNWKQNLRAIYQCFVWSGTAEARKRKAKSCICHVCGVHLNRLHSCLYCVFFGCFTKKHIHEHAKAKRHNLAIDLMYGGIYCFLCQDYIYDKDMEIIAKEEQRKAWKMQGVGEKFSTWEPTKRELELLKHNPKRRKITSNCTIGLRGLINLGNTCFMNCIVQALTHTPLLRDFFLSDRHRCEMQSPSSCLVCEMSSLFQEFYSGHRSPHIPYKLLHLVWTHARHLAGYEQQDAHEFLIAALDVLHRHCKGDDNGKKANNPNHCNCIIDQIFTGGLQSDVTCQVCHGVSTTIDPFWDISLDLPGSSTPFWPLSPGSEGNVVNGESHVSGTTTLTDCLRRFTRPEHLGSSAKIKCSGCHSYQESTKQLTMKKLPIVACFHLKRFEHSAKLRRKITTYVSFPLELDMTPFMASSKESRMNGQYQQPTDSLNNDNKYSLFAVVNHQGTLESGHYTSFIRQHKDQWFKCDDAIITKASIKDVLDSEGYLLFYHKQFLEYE
inactive: erlotinib 0.072 | [14] 0.019 | [1] -0.025 | [15] 0.048 | [2] -0.022 | [3] -0.003 | [16] -0.013 | [4] -0.021 | [5] 0.004 | IRAK-1-4 Inhibitor I -0.005 | ibrutinib -0.031 | ralimetinib 0.023 | [7] 0.006 | [8] 0.027 | [9] -0.057 | [10] -0.034 | [11] 0.065 | [12] 0.056

ULK3 isoform 4 (UniProt Q6PHR2)
Sequence of UniProt Q6PHR2 (Q6PHR2 whole entry, looked up): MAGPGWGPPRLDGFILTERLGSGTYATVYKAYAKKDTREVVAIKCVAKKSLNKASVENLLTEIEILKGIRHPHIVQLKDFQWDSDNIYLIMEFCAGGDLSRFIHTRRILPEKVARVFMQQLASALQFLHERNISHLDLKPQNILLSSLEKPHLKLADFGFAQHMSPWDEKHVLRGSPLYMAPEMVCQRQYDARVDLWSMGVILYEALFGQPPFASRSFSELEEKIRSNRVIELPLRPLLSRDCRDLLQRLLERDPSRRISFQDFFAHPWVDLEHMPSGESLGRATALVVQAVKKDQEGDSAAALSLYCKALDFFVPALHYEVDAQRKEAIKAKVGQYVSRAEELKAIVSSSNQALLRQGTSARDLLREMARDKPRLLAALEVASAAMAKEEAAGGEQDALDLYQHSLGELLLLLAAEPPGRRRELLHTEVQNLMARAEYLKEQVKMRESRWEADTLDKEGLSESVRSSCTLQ
inactive: erlotinib 0.156 | [14] 0.149 | [1] -0.008 | [15] -0.151 | [2] -0.053 | [16] 0.177 | [4] 0.179 | [5] 0.01 | ibrutinib -0.08 | [6] -0.024 | [8] -0.091 | [10] -0.06 | [11] 0.094 | [13] 0.08

ZYG11A (UniProt Q6WRX3)
inactive: erlotinib -0.125 | [1] -0.059 | [2] -0.061 | [3] -0.04 | IRAK-1-4 Inhibitor I -0.004 | ibrutinib 0.228 | [6] 0.063 | ralimetinib 0.082 | [7] -0.087 | [8] -0.159 | [9] 0.046 | [12] 0.052 | [13] -0.315

ZSCAN21 (UniProt Q9Y5A6)
inactive: [4] -0.022 | [5] 0.037

WSB1 (UniProt Q9Y6I7)
inactive: [3] 0.037 | IRAK-1-4 Inhibitor I -0.093 | ralimetinib 0.08 | [7] -0.006 | [10] -0.037 | [12] -0.028

WIPI2 isoform 6 (UniProt Q9Y4P8)
inactive: [2] 0.079 | ibrutinib -0.021

ZSWIM8 isoform 4 (UniProt A7E2V4)
Sequence of UniProt A7E2V4 (A7E2V4 whole entry, looked up): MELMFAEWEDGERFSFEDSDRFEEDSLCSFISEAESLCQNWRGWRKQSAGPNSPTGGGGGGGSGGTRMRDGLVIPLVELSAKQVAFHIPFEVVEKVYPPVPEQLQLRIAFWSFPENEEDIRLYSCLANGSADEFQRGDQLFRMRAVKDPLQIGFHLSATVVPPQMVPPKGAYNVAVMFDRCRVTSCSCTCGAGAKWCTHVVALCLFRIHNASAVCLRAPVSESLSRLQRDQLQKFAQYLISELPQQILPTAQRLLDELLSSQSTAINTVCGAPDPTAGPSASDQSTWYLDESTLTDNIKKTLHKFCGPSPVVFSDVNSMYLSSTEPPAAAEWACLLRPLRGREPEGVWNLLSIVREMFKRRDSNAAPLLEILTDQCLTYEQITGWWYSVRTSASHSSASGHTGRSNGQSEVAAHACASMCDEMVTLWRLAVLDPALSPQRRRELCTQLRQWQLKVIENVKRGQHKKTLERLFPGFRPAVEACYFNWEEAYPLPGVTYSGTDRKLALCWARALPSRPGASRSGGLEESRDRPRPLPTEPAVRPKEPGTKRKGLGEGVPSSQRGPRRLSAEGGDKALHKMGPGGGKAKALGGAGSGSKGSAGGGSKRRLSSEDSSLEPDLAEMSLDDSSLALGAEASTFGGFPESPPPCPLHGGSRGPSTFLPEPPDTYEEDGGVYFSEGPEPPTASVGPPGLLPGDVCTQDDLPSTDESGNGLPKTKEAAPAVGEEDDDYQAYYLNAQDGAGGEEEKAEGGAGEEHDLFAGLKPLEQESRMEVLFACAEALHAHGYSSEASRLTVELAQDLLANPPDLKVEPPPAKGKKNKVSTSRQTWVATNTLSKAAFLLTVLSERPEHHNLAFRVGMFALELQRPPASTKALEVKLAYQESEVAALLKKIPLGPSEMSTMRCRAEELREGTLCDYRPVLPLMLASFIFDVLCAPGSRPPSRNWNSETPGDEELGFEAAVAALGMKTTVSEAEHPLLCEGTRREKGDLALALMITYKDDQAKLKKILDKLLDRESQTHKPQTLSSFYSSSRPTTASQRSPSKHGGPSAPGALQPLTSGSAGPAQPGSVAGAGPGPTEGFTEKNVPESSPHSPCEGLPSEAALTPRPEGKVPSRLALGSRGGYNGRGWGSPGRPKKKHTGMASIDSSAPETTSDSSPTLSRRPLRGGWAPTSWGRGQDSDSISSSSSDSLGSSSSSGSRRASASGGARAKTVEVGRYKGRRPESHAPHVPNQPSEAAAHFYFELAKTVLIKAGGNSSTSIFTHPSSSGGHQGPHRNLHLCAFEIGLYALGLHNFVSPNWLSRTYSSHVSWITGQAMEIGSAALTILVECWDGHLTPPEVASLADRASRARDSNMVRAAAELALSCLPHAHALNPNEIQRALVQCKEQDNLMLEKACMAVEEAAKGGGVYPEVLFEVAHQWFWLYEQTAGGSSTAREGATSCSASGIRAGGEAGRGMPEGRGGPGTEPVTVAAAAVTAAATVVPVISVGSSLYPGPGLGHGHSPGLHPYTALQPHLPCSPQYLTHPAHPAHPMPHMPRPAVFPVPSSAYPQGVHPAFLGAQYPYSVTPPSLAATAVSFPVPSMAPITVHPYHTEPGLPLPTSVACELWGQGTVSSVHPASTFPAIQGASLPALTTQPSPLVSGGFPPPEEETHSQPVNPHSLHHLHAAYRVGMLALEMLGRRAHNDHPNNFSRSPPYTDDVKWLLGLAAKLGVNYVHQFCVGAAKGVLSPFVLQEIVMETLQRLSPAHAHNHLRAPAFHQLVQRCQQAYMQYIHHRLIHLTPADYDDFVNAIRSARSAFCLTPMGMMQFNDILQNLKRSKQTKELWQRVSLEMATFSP
inactive: erlotinib 0.025 | [1] -0.053 | [15] 0.02 | [2] -0.044 | [3] -0.021 | [16] -0.163 | [4] -0.239 | [5] 0.109 | IRAK-1-4 Inhibitor I -0.122 | ibrutinib -0.08 | ralimetinib 0.101 | [7] -0.048 | [8] 0.002 | [9] -0.017 | [10] 0.28 | [11] -0.131 | [12] 0.105
active: [14] 0.508

UNC13A (UniProt Q9UPW8)
inactive: erlotinib 0.069 | [1] 0.039 | [8] 0.022 | [9] -0.053

UTRN isoform 2 (UniProt P46939)
inactive: erlotinib -0.222 | [1] 0.247 | [2] -0.072 | [4] 0.135 | [5] 0.171 | ibrutinib -0.03 | [8] -0.012

WAC isoform 5 (UniProt Q9BTA9)
inactive: erlotinib -0.01 | [1] -0.156 | [3] 0.062 | IRAK-1-4 Inhibitor I 0.018 | ralimetinib 0.059 | [7] -0.145 | [8] -0.038 | [10] 0.127 | [12] 0.096

ZKSCAN8 (UniProt Q15776)
Sequence of UniProt Q15776 (Q15776 whole entry, looked up): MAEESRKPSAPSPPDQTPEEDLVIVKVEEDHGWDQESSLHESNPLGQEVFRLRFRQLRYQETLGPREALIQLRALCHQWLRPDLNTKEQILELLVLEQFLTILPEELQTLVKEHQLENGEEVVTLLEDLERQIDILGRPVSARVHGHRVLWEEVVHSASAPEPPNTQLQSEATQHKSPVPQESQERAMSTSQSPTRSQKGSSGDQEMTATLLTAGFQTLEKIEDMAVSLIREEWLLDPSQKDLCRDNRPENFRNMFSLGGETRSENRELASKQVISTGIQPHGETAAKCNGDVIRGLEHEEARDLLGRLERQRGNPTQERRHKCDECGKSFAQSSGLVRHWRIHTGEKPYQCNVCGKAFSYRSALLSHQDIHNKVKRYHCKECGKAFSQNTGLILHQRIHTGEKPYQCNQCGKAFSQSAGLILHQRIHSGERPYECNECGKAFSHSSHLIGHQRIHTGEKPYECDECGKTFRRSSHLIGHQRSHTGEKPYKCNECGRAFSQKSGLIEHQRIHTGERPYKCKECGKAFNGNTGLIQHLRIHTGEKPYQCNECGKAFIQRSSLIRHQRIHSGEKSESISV
active: [6] 0.514
inactive: erlotinib -0.005 | [14] -0.418 | [1] -0.148 | [15] 0.004 | [3] -0.001 | [16] -0.04 | [4] 0.031 | [5] 0.006 | IRAK-1-4 Inhibitor I 0.077 | ralimetinib -0.021 | [7] -0.002 | [8] 0.229 | [9] 0.098 | [10] 0.008 | [11] -0.008 | [12] 0.04 | [13] -0.054

ZBTB33 (UniProt Q86T24)
Sequence of UniProt Q86T24 (Q86T24 whole entry, looked up): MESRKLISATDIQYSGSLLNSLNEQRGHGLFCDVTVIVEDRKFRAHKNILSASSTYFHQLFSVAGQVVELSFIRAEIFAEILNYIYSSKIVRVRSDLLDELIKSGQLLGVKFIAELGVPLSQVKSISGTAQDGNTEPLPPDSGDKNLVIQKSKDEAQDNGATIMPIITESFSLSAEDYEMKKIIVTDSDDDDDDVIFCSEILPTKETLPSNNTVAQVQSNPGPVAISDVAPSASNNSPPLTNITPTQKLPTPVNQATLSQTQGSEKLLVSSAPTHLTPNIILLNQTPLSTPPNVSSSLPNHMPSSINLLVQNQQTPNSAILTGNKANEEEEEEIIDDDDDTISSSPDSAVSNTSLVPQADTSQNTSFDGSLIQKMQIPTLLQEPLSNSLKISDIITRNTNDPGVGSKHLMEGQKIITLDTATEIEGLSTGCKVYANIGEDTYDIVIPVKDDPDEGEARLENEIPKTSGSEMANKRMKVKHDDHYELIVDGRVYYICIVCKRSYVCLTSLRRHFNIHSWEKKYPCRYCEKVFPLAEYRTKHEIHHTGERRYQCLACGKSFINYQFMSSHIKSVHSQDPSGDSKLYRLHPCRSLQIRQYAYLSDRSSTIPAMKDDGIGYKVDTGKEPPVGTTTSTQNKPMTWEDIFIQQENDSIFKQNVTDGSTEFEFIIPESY
inactive: erlotinib 0 | [14] 0.012 | [1] 0.101 | [15] 0.062 | [2] 0.144 | [3] -0.025 | [16] -0.101 | [4] -0.053 | [5] 0.068 | IRAK-1-4 Inhibitor I -0.042 | ibrutinib 0.258 | [6] 0.183 | ralimetinib -0.058 | [7] -0.158 | [8] 0.141 | [9] -0.027 | [10] 0.109 | [11] 0.129 | [12] 0.044 | [13] 0.109

ZSCAN26 (UniProt Q16670)
inactive: [11] 0.007
